Results reported in PubChem BioAssay AID1159580 (chemical genetic matrix, 2015).
“And” between values parts separate entries of the source, which are not always exact repeats. Equal values may be shown once. In all, about 5,500 compounds went through this assay and about 2,000 (36%) were called active. About 18% were inconclusive and are not listed. Rule as the data show it: active = normalized growth mostly below about 0.91 (no sharp cut-off); inconclusive = no clear call, values can overlap the other calls; inactive = mostly above about 0.92. The list shows a part of the results.

Test: chemical genetic growth profiling, strain panel (AID 1159580);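 also: tested at 20 µM; growth read once vehicle control cultures reached saturation at 30 °C; 1 = growth at the plate median or of vehicle wells; lower values mean less growth of the strain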
Conditions: S. cerevisiae deletion strains, growth OD

Measured: normalized growth

CCOC(=O)c1c(C)cc(OC)cc1O
inactive: locus YAL013W, strain DEP1, active compounds read low 1 | locus YAL021C, strain ccr4, active compounds read low 1.02 | locus YAL026C, strain drs2, active compounds read low 0.977 | locus YAL030W, strain snc1, active compounds read low 0.962 | locus YBL061C, strain skt5, active compounds read low 0.981 | locus YBR009C, strain hhf1, active compounds read low 0.962 | locus YBR021W, strain FUR4, active compounds read low 0.971 | locus YBR023C, strain chs3, active compounds read low 0.97 | locus YBR171W, strain sec66, active compounds read low 0.934 | locus YBR229C, strain ROT2, active compounds read low 1 | locus YBR231C, strain swc5, active compounds read low 0.987 | locus YBR279W, strain paf1, active compounds read low 0.993 | locus YCL011C, strain gbp2, active compounds read low 0.975 | locus YCL016C, strain dcc1, active compounds read low 0.971 | locus YCL029C, strain bik1, active compounds read low 0.949 | locus YCL061C, strain MRC1, active compounds read low 0.972 | locus YCL069W, strain vba3, active compounds read low 0.969 | locus YCR088W, strain abp1, active compounds read low 0.953 | locus YDL005C, strain med2, active compounds read low 1.01 | locus YDL035C, strain GPR1, active compounds read low 0.983 | locus YDL040C, strain nat1, active compounds read low 0.959 | locus YDL074C, strain BRE1, active compounds read low 0.955 | locus YDL101C, strain DUN1, active compounds read low 1.01 | locus YDL134C, strain PPH21, active compounds read low 0.996 | locus YDL185W, strain tfp1, active compounds read low 0.984 | locus YDL192W, strain arf1, active compounds read low 0.942 | locus YDR001C, strain nth1, active compounds read low 0.96 | locus YDR069C, strain doa4, active compounds read low 0.999 | locus YDR150W, strain NUM1, active compounds read low 1.01 | locus YDR159W, strain sac3, active compounds read low 0.926 | locus YDR162C, strain NBP2, active compounds read low 1.01 | locus YDR195W, strain ref2 1.1 | locus YDR297W, strain sur2, active compounds read low 0.975 | locus YDR334W, strain swr1, active compounds read low 0.979 | locus YDR335W, strain msn5, active compounds read low 0.991 | locus YDR388W, active compounds read low 0.958 | locus YEL003W, strain gim4, active compounds read low 0.964 | locus YEL037C, strain rad23, active compounds read low 0.978 | locus YEL061C, strain CIN8 (second series), active compounds read low 0.962 | locus YEL061C, strain CIN8, active compounds read low 0.989 | locus YER015W, strain faa2, active compounds read low 0.991 | locus YER016W, strain bim1, active compounds read low 0.975 | locus YER111C, strain swi4, active compounds read low 0.985 | locus YER155C, strain BEM2, active compounds read low 0.985 | locus YER167W, strain BCK2, active compounds read low 0.935 | locus YFR010W, strain ubp6, active compounds read low 0.99 | locus YGL078C, strain dbp3, active compounds read low 0.963 | locus YGL086W, strain mad1, active compounds read low 0.943 | locus YGL167C, strain pmr1, active compounds read low 0.973 | locus YGL173C, strain kem1, active compounds read low 0.985 | locus YGL227W, strain vid30, active compounds read low 0.963 | locus YGL240W, strain doc1, active compounds read low 0.903 | locus YGL248W, strain PDE1, active compounds read low 1 | locus YGL253W, strain hxk2, active compounds read low 0.994 | locus YGR078C, strain PAC10, active compounds read low 0.965 | locus YGR135W, strain pre9, active compounds read low 0.912 | locus YGR229C, strain SMI1, active compounds read low 0.972 | locus YGR252W, strain gcn5, active compounds read low 0.918 | locus YHR013C, strain ard1, active compounds read low 0.969 | locus YHR027C, strain rpn1, active compounds read low 0.988 | locus YHR030C, strain SLT2, active compounds read low 0.983 and 0.948 | locus YHR079C, strain IRE1, active compounds read low 0.956 | locus YHR094C, strain hxt1, active compounds read low 0.946 | locus YHR129C, strain ARP1, active compounds read low 0.983 | locus YHR142W, strain chs7, active compounds read low 0.918 | locus YHR200W, strain rpn10, active compounds read low 0.926 | locus YIL066C, strain RNR3, active compounds read low 1 | locus YIL073C, strain SPO22, active compounds read low 0.891 | locus YIR030C, strain dcg1, active compounds read low 0.94 | locus YJL092W, strain hpr5, active compounds read low 0.96 | locus YJL095W, strain BCK1 (second series), active compounds read low 0.976 | locus YJL095W, strain BCK1, active compounds read low 0.951 and 0.943 | locus YJL115W, strain asf1, active compounds read low 0.981 | locus YJL129C, strain trk1, active compounds read low 0.933 | locus YJL134W, strain LCB3, active compounds read low 0.988 | locus YJL154C, strain vps35, active compounds read low 0.97 | locus YJL166W, strain qcr8, active compounds read low 0.97 | locus YJL168C, strain set2, active compounds read low 0.959 | locus YJL187C, strain SWE1 (second series), active compounds read low 1 | locus YJL187C, strain SWE1, active compounds read low 0.979 | locus YJR043C, strain POL32, active compounds read low 0.921 | locus YJR066W, strain TOR1, active compounds read low 0.9
active: locus YDR101C, strain arx1, active compounds read low 0.917 | locus YDR137W, strain rgp1, active compounds read low 0.784 | locus YDR318W, strain mcm21, active compounds read low 0.902 | locus YDR392W, strain spt3, active compounds read low 0.724 | locus YDR502C, strain sam2, active compounds read low 0.921 | locus YER110C, active compounds read low 0.899 | locus YER155C, strain BEM2 (second series), active compounds read low 0.609 | locus YHR079C, strain IRE1 (second series), active compounds read low 0.912 | locus YIL125W, strain kgd1, active compounds read low 0.929 | locus YJL164C, strain tpk1, active compounds read low 0.911
